Only some compounds are listed: those with a hit (about 1% of all), similar ones and a draw of the others.
LANA DNA inh – KSHV C-LANA DNA binding inhibition; MBP-C-LANA/FAM-LBS DNA binding, fluorescence polarization; hit rate 0.078% among 340,000; inhibition, % at 9 µM;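 active = highest replicate inhibition at or above 60% at 9 µM, even if other replicates fall short; inactive = all replicates below 60% inhibition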;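 also: 0% = neutral control wells and 100% = 4 µM acridine orange control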
Keap1-Nrf2 PPI – Keap1-Nrf2 (human) interaction inhibition | Q14145 | Keap1 Kelch-Nrf2 peptide fluorescence polarization, 1536-well | inhibition, % at 9.4 µM | hit rate 0.15% among 340,000 | AID 504523; in the data active = inhibition above about 12%;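 also: human Keap1 Kelch domain with fluorescein labeled Nrf2 9mer peptide probe; 0% = neutral control wells and 100% = peptide positive control; higher means more block of Keap1 binding to Nrf2 peptide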
Target sequence (Q14145 whole entry, looked up, the tested form may be a part): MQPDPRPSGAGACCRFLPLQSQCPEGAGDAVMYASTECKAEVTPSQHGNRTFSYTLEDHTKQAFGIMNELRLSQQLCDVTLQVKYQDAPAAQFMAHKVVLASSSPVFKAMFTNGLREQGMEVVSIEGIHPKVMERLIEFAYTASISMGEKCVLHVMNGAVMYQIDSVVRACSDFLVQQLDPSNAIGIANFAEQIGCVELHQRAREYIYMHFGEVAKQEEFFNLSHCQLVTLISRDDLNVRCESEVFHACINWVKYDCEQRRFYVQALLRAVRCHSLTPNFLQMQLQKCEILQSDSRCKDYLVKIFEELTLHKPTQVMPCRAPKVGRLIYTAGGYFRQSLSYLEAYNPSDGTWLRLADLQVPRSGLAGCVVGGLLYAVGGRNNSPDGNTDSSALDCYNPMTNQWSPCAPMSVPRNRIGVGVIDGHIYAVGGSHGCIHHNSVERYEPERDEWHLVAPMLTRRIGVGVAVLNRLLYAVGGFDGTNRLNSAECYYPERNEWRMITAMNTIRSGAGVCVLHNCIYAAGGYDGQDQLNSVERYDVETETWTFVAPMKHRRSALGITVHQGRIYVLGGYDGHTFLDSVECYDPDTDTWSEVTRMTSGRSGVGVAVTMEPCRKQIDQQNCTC
cardiac RTF act – cardiac RTF calcium sensitization; IANBD-labeled TnC RTF fluorescence at EC20 calcium; 0% EC20 calcium, 100% full calcium; activation, % at 7.2 µM; hit rate 0.24% among 340,000;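 active = activation above the mean over all tested compounds plus 3 SD, cut at about 30% in these data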;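 also: rise in fluorescence read as greater calcium sensitivity of cardiac thin filaments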
Cardiac RTF inh – cardiac RTF calcium desensitization; P19429+P45379; IANBD-labeled cardiac RTF, Ca2+ fluorescence; inhibition, % at 7.15 µM; hit rate 0.12% among 340,000;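 active = inhibition above the mean inhibition of all tested compounds plus 3 SD, cut at about 17% in these data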;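 also: assay run at fixed EC70 calcium of 1.6 mM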
LANA-H2B inh – blocks KSHV LANA binding to histone H2A/H2B | cell-free LANA-H2A/H2B peptide, fluorescence polarization | Q9QR71 | hit rate 0.6% among 320,000 | inhibition, % (test concentration not listed); in the data active = inhibition mostly above about 10%, no sharp cut-off; inactive = mostly below about 6.7%
RTF Ca inh conf – confirmation of inhibitors of cardiac thin filament calcium sensitivity. shares compounds with Cardiac RTF inh. reconstituted cardiac thin filaments, calcium sensitivity fluorescence. inhibition, % at 7.15 µM. hit rate 8% among 360. AID 504635; in the data active = inhibition above about 18%
Numbers without * were called inactive; / = no result shown.

SMILES	LANA DNA inh	Keap1-Nrf2 PPI	cardiac RTF act	Cardiac RTF inh	LANA-H2B inh	RTF Ca inh conf
Cc1ccc(Nc2nc(N)nc(CN3CCN(C)CC3)n2)cc1	0.4	2.9	-2.1	18.0*	-0.9	-5.9
CCOc1ccc(OCC)c(NC(=O)C2CCN(c3ncccn3)CC2)c1	-1.3	-4.1	4.2	-6.1	-3.8	/
CN(N)C(=S)Nc1ccc(Cl)cc1	0.3	-2.2	2.8	18.2*	-0.7	-2.5
COc1ccc(-c2nnc(SCc3c(C)noc3C)o2)cc1	-0.9	5.4	0.3	18.2*	2.6	-3.6
CCN1CCN(S(=O)(=O)c2ccc(Cl)c(C(=O)NC3CCCCC3)c2)CC1	1.6	-3.5	-2.7	-9.1	4.3	/
COCc1nnc(NC(=O)c2ccc(S(=O)(=O)N(CC(C)C)CC(C)C)cc2)o1	0.4	-6.2	-0.1	188.8*	-2.6	-0.6
COc1cc2cccc(OC)c(=O)c2c(O)c1OC	-2.2	-4.4	-4.8	-1.4	4.5	/
Nc1nc(-c2ccccc2)c(N=Nc2ccccc2Cl)s1	3.0	-2.0	5.9	21.6*	4.6	0.4
COc1ccc(C(=NNc2ccccc2C(=O)O)c2ccc(OC)cc2)cc1	-0.9	1.0	0.3	17.0*	3.5	-4.0
CC(=N)c1c(O)cc(C)oc1=O	0.7	5.3	0.6	0.2	/	/
Cc1nn(CC(=O)NCCCN2CCCC2)c(=O)c2nn(-c3ccccc3)c(C)c12	0.6	-1.6	0.5	19.3*	0.3	-0.7
O=C(O)c1[nH]c2ccccc2c1C(c1ccccc1)c1c(C(=O)O)[nH]c2ccccc12	0.1	1.3	-10.3	-2.0	-5.9	/
COc1ccc(OC)c(-n2c(SCC(=O)N3CCc4ccccc43)nc3c(c2=O)SCC3)c1	0.3	0.7	1.1	39.8*	-2.4	-3.1
CN(C)CCCN1C(=O)C2CCc3[nH]c4ccccc4c3C2C1=O (stereo not given)	3.6	-0.4	5.7	19.2*	-2.7	-4.1
O=C(NCCc1c[nH]c2ccccc12)C(=O)NCC1OCCN1S(=O)(=O)c1ccccc1 (stereo not given)	0.4	-0.2	-1.2	18.5*	2.1	-4.5
CSc1ccccc1NC(=O)Cn1ccsc1=N	-0.1	4.0	1.2	-13.6	10.7*	/
CN1CCCC(CN2c3ccccc3Sc3ccccc32)C1 (stereo not given)	0.3	0.4	-5.2	24.1*	-5.3	-2.4
Cc1ccccc1C(=O)N/N=C1/SCC(=O)N1Cc1ccccc1	-1.5	0.3	2.7	18.3*	4.0	1.5
CSc1c(SCc2ccccc2)cnn(-c2ccccc2)c1=O	-0.8	-10.0	4.0	-9.7	11.0	/
O=C1N=C(N2CCN(c3cccc4ccccc34)CC2)S/C1=C/c1cccs1	2.5	-1.1	-2.6	3.2	-2.6	/
O=C1CCN(CC2CCCCC2)C=C1C(=O)c1ccccc1	-0.6	1.7	-3.7	-2.1	/	/
CCc1cccc(NC(=O)C2CCCN(S(=O)(=O)c3cccs3)C2)c1 (stereo not given)	0.1	2.1	3.9	23.9*	-0.7	-2.3
COc1cc(/C=C2\SC(=S)N(C(C(=O)O)c3ccccc3)C2=O)cc(OC)c1OC (stereo not given)	-0.6	-0.4	11.0	28.0*	5.9	-3.6
O=C(CSc1nnnn1-c1ccccc1)Nc1ccc(N2CCOCC2)c(Cl)c1	0.4	0.6	-2.5	3.2	-1.9	/
CC(=O)N1CCCN(Cc2nc(C3(c4ccc(C)cc4)CCCC3)no2)CC1	-2.8	-6.8	-3.2	-7.5	-2.6	/
SMILES	LANA DNA inh	Keap1-Nrf2 PPI	cardiac RTF act	Cardiac RTF inh	LANA-H2B inh	RTF Ca inh conf
CN[C@H](CC(=O)O)C(=O)O	0.8	-1.3	5.7	18.0*	6.9	-2.4
O=C(Nc1nccs1)c1ccc(-c2ccc(F)cc2)o1	1.6	-1.6	-3.5	17.1*	2.6	-5.5
COc1cc(/C=C2\SC(=S)N(c3cccnc3)C2=O)ccc1O	-2.7	1.0	-14.0	19.5*	6.7	-0.1
C=CCN(c1ccccc1)S(=O)(=O)c1cccc(C(=O)NCC(c2cccs2)N2CCOCC2)c1 (stereo not given)	0.7	1.8	-7.6	-8.2	-9.5	/
CCN(CC(=O)Nc1ccc(NC(C)=O)cc1)C(=O)c1ccc(N2C(=O)c3ccccc3C2=O)cc1	1.3	0.8	1.7	-14.2	/	/
Cc1ccc2nc(NC(=O)COC(=O)CSc3nc(C)cc(C)n3)sc2c1	-2.5	-1.0	-2.0	19.2*	-1.1	-5.3
C=CCN(CC=C)S(=O)(=O)c1ccc(C(=O)Nc2nnc(COC)o2)cc1	-1.5	-6.4	4.3	10.9	1.0	/
CCN(CC)c1ccc2c(-c3ccc(S(=O)(=O)O)cc3S(=O)(=O)[O-])c3ccc(=[N+](CC)CC)cc-3oc2c1	120.7*	82.3*	247.7*	-335.7	149.8*	/
COc1ccccc1C1/C(=C(/O)c2ccccc2)C(=O)C(=O)N1CCO (stereo not given)	-0.1	0.3	-3.2	-16.4	3.0	/
Cc1ccc(NS(=O)(=O)c2ccc(/C=C/C(=O)O)cc2)cc1Cl	0.7	0.5	-0.9	20.9*	3.3	-6.8
O=C(O)c1ccc([N+](=O)[O-])c(CS(=O)(=O)c2ccccc2)c1	-1.8	-4.8	-8.8	-1.4	1.0	/
Cc1nsc(Nc2ccccc2)c1C#N	-1.2	-4.5	6.9	-14.0	-0.1	/
COc1ccccc1-c1cc(C(=O)N2CCOCC2)no1	-0.6	3.6	-2.3	-3.9	-0.2	/
CC(=O)c1c2c3c(cccc3n(C)c1=O)C(=O)c1ccccc1-2	/	/	/	/	9.1	/
CC(=O)Nc1ccc2ccccc2c1	-0.4	0.4	-7.7	23.6*	0.5	-1.7
COCCn1c(=NC(C)=O)sc2cc([N+](=O)[O-])ccc21	1.5	-0.2	0.2	0.3	-8.4	/
CCOc1ccc(S(=O)(=O)NN=C(C)c2cccnc2)cc1	-0.4	-1.2	-7.6	-4.3	4.3	/
CCCCN(C)CCC(=O)Nc1ccc(F)c(F)c1	1.1	5.4	-3.0	17.1*	-2.6	0.6
CC1(OC(=O)c2cccs2)C(=O)C=C2C=C(c3ccsc3)OC=C2C1=O (stereo not given)	/	/	/	/	2.8	/
Cc1cc(OCCCC(=O)NC2=NCCS2)ccc1Cl	0.2	-3.5	-4.1	17.2*	1.6	-3.0
O=C(Nc1ccc(C(=O)O)cc1)/C(=C\c1ccc([N+](=O)[O-])cc1)NC(=O)c1ccc(Br)cc1	0.8	-1.2	8.0	-5.0	1.7	/
O=C(NCC(c1cccs1)N1CCOCC1)c1ccc([N+](=O)[O-])cc1 (stereo not given)	3.1	-0.4	-4.7	17.4*	10.6	-3.5
Cc1cccc(N=N/C(=C\O)C(=O)c2cccs2)c1	2.3	-4.4	5.3	3.0	-3.3	/
CCOc1ccc(NC(=S)NC(=O)/C=C/c2ccco2)cc1	1.7	-3.4	2.6	-3.6	-1.0	/
COc1cccc(/C=C2\SC(=S)N(C(C(=O)O)c3ccccc3)C2=O)c1OC (stereo not given)	-0.2	-1.0	-1.7	4.7	-3.4	/
NC(=O)c1ncn([C@@H]2O[C@H](CNCc3ccc(OCC(=O)Nc4ccccn4)cc3)[C@@H](O)[C@H]2O)n1	-1.7	-2.5	-1.2	-0.5	/	/

High-throughput results (PubChem BioAssay)
